Drawing on PubChem BioAssay (EPA / NIEHS), this text covers outcome and AC50 for one compound.

Results filed as inconclusive are left out. Activity calls are given as the source filed them. Rule for the calls, unless noted: active = hit-call score of the fitted dose curve at least 0.9, where 1 is the maximum; inactive = score below 0.9.

Assay [1] can be described thus: CCTE_Shafer_MEA_dev_firing_rate_mean: CCTE's Neural Network Formation Assay for Mean Firing Rate, Shafer Lab (AID 2284031). Summed up: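 Spike frequency (spikes/recording length, averaged over active electrodes) was recorded on days 5, 7, 9 and 12 and collapsed to AUC; rat cortical cultures received compound continuously over 12 days of network development.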
Assay [2] can be described thus: CCTE_Shafer_MEA_dev_per_burst_spike_percent: CCTE's Neural Network Formation Assay for Percent of Spikes in a Burst, Shafer Lab (AID 2284032). Summed up:
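Value is trapezoidal AUC over recordings on days 5, 7, 9 and 12 of the well-mean fraction of spikes falling in single-electrode bursts; rat cortical cultures exposed continuously from plating, treatment renewed DIV 5 and 9, fitted downward against DMSO.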

Assay [3] is described as follows: CCTE_Shafer_MEA_dev_active_electrodes_number: CCTE's Neural Network Formation Assay for Number of Active Electrodes, Shafer Lab (AID 2284040; active = hit-call score of the fitted dose curve at least 0.9, where 1 is the maximum). The procedure, abridged: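 Counts electrodes per well firing at least 5 spikes/min, recorded on days 5, 7, 9 and 12 in rat cortical cultures dosed continuously from plating (treatment refreshed DIV 5, 9). Value is the area under the curve over recordings, fitted downward relative to DMSO.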

Assay [4] is described as follows: CCTE_Shafer_MEA_dev_bursting_electrodes_number: CCTE's Neural Network Formation Assay for Number of Bursting Electrodes, Shafer Lab (AID 2284043; active = hit-call score of the fitted dose curve at least 0.9, where 1 is the maximum). The procedure, abridged:
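Counted: electrodes with burst rate ≥1 per 2 min in each well. Cells: primary rat cortex, 1.5 x 10^5/well, on 16-electrode MEA wells. Exposure: DIV 0–12, compound renewed DIV 5 and 9. Recording days 5, 7, 9, 12; AUC vs DMSO baseline.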

A short description of assay [5]: CCTE_Shafer_MEA_dev_per_burst_interspike_interval: CCTE's Neural Network Formation Assay for Burst Interspike Interval, Shafer Lab (AID 2284044). The procedure, abridged: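 Primary rat cortical neurons on 48-well MEA plates, exposed from day 0 through day 12, treatment renewed at DIV 5 and 9. Within-burst interspike interval recorded days 5, 7, 9, 12, well-averaged, summarised as AUC; negative fit versus DMSO.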

The nature of assay [6]: CCTE_Shafer_MEA_dev_burst_duration_mean: CCTE's Neural Network Formation Assay for Mean Burst Duration, Shafer Lab (AID 2284045). Summed up:
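Network-formation assay in primary rat cortical neurons; treatment spans twelve days of development. Mean burst duration per well is integrated by trapezoidal AUC and fitted in the loss-of-signal direction against DMSO baseline.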

The nature of assay [7]: CCTE_Shafer_MEA_dev_interburst_interval_mean: CCTE's Neural Network Formation Assay for Mean Interburst Interval, Shafer Lab (AID 2284046).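 Note: well-mean interburst interval of bursting electrodes as AUC over four recording days; curve fitted for decrease in interburst interval relative to DMSO.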 Summed up: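 Network formation assay in primary rat cortical cultures, exposed from DIV 0 to 12. Mean interburst interval per well, integrated as AUC over four recordings.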
Assay [8] is described as follows: CCTE_Shafer_MEA_dev_network_spike_number: CCTE's Neural Network Formation Assay for Number of Network Spikes, Shafer Lab (AID 2284048).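 Note: synchronized bursts across electrodes counted on days 5 7 9 12 and integrated as AUC.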 The procedure, abridged:
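Extracellular recordings from 16-electrode wells track network formation in rat cortical cultures under continuous treatment from plating. The endpoint is network spike number, expressed as AUC across DIV 5–12 relative to DMSO vehicle.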

A short description of assay [9]: CCTE_Shafer_MEA_dev_network_spike_peak: CCTE's Neural Network Formation Assay for Mean Number of Electrodes in Network Spike, Shafer Lab (AID 2284049). The procedure, abridged: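 Continuous 12-day exposure of rat cortical cultures, starting at plating, on MEA plates. Endpoint: electrodes participating in network-spike peaks, AUC across DIV 5–12, DMSO as negative control.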

The nature of assay [10]: CCTE_Shafer_MEA_dev_spike_duration_mean: CCTE's Neural Network Formation Assay for Mean Spike Duration, Shafer Lab (AID 2284051).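 Note: mean network spike duration pooled as area under curve over DIV 5 to 12 recordings.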 Summed up: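 With DMSO as baseline, loss of mean network spike duration was scored from extracellular recordings of rat cortical neurons on MEA plates. Exposure spanned plating to DIV 12; the four recording days were collapsed into one AUC value.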

Assay [11] in a line: CCTE_Shafer_MEA_dev_per_network_spike_spike_number_mean: CCTE's Neural Network Formation Assay for Mean Number of Spikes in a Network Spike, Shafer Lab (AID 2284053). Summed up:
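First, rat cortical cells (1.5 x 10^5/well) were seeded onto MEA wells; second, dosing began at plating and was refreshed on DIV 5 and 9; finally, network-spike spike counts across DIV 5–12 were summarized as AUC.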

The nature of assay [12]: CCTE_Shafer_MEA_dev_per_network_spike_spike_percent: CCTE's Neural Network Formation Assay for Percent of Spikes in a Network Spike, Shafer Lab (AID 2284054). The procedure, abridged:
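Developing networks of rat cortical neurons are dosed at day 0 and recorded extracellularly four times up to day 12. The endpoint is the area under the curve of percent spikes in network spikes, fitted in the negative direction relative to DMSO.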

Assay [13] in a line: CCTE_Shafer_MEA_dev_mutual_information_norm: CCTE's Neural Network Formation Assay for Mutual Information Normalization, Shafer Lab (AID 2284091). The procedure, abridged:
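Exposure of primary rat cortical neurons began at plating and ran to DIV 12, with full media and treatment renewal after DIV 5 and 9 recordings. Mutual information AUC (DIV 5–12) was analysed for loss versus DMSO.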

The nature of assay [14]: CCTE_Shafer_MEA_dev_correlation_coefficient_mean: CCTE's Neural Network Formation Assay for Mean Correlation Coefficient, Shafer Lab (AID 2284093). Summed up: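 Extracellular firing from rat cortical networks on 48-well MEAs, DMSO-referenced, negative fitting direction. Compound present from plating to DIV12; mean pairwise correlation per well integrated over DIV5–12 recordings by trapezoidal AUC.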

A short description of assay [15]: UKN2_HCS_IMR90_neural_migration: University of Konstanz (UKN) Leist Lab Neural Crest Cell Migration Assay in human induced IMR90 Pluripotent Stem Cells (UKN2) (AID 2284204). To be noted: actives raise or lower the signal. The procedure, abridged: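 Using a 96-well stopper format with PLO/laminin/fibronectin coating, neural crest cells from iPSC migrate in cytokine-supplemented N2-S medium; after 24 h, chemicals are applied for a further 24 h, then cells are imaged after dye staining.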

The nature of assay [16]: IUF_NPC1b_proliferation_BrdU_72hr: Leibniz Research Institute for Environmental Medicine (IUF) 72-hour Neural Progenitor Cell Bromodeoxyuridine (BrdU) Proliferation Assay (NPC1b) (AID 2284207). The procedure, abridged: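 Neural progenitor spheres of human fetal origin are treated for three days; BrdU added for the last 16 h is quantified by luminescence ELISA, with DMSO as baseline and EGF/FGF omission as positive control.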

Assay [17] is described as follows: IUF_NPC1a_proliferation_area_72hr: Leibniz Research Institute for Environmental Medicine (IUF) 72-hour Neural Progenitor Cell Proliferation Area Assay (NPC1a) (AID 2284208). Summed up:
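Single 0.25–0.35 mm human fetal neural progenitor spheres in proliferation medium with EGF and FGF, exposed 72 h from plating without renewal at 37C, pH 7.2-7.6. Sphere area growth measured by automated phase-contrast imaging, relative to DMSO.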

Assay [18] in a line: IUF_NPC1_viability_72hr: Viability Assessment at 72 hours in the Leibniz Research Institute for Environmental Medicine (IUF) Neural Progenitor Cell Proliferation Assay (NPC1) (AID 2284209). The procedure, abridged: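 Viability was measured by resazurin-to-resorufin fluorescence (alamar blue) after 72 h of continuous exposure without compound renewal. Each well held one hNPC sphere (gestational week 16-19 fetal cortex, 0.25-0.35 mm) cultured in EGF/FGF proliferation medium at 37C and pH 7.2-7.6.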

The nature of assay [19]: CCTE_Mundy_HCI_Cortical_Synap_Neur_Matur_NeuriteSpotCountPerNeuriteLength: CCTE's Synaptogenesis and Neurite Maturation Assay in rat cortical cells for Neurite Spot Count per Neurite Length, Mundy Lab (AID 2284210). Summed up:
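Neurite-associated synapse density (synaptophysin puncta per unit neurite length) is measured by fluorescence high-content imaging in rat cortical cultures treated from DIV 7 and fixed at DIV 12, with DMSO as negative control.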

Assay [20] can be described thus: CCTE_Mundy_HCI_Cortical_Synap_Neur_Matur_BPCount: CCTE's Synaptogenesis and Neurite Maturation Assay in rat cortical cells for Branch Point Count, Mundy Lab (AID 2284211). Summed up:
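HCI read-out of branch points from MAP2/synaptophysin/Hoechst immunofluorescence; rat cortical cultures, AraC DIV 5, dosing DIV 7, fixed DIV 12; fit in positive direction vs DMSO baseline.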

Assay [21] is described as follows: CCTE_Mundy_HCI_Cortical_NOG_NeuriteCount: CCTE's Neurite Outgrowth Assay in rat cortical cells for Neurite Count, Mundy Lab (AID 2284212).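 Note: cells fixed about two days after chemical exposure began.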 Summed up:
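Rat cortical primary cells; compound added 2 h post-plating, 1/10 dilution of working solution. Anti-betaIII-tubulin/AF488 ICC; ArrayScan neurite count vs DMSO.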

Assay [22] in a line: CCTE_Mundy_HCI_Cortical_NOG_NeuriteLength: CCTE's Neurite Outgrowth Assay in rat cortical cells for Neurite Length, Mundy Lab (AID 2284213). Summed up:
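First, rat primary cortical cells were plated and, 2 h later, given test chemical as a 1/10 dilution. Finally, βIII-tubulin immunostaining enabled automated imaging of neurite length.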

The nature of assay [23]: CCTE_Mundy_HCI_Cortical_Synap_Neur_Matur_NeuriteLength: CCTE's Synaptogenesis and Neurite Maturation Assay in rat cortical cells for Neurite Length, Mundy Lab (AID 2284214). Summed up:
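Neurite length quantified by automated high-content imaging of MAP2, synaptophysin and Hoechst staining. Rat cortical cells received chemical from DIV 7 to DIV 12 […], glial growth arrested by AraC at DIV 5; DMSO baseline.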

What is called AC50 is the midpoint of the concentration-response curve, whichever way the signal moves.

Turning to `Cc1[nH]n(C)c(=O)c1C(=O)c1ccc(C(F)(F)F)cc1S(C)(=O)=O`, the compound was called inactive in assay [1], in [2], in [3], in assay [4], in [5] and in [6]. The outcome in [7], in [8], in assay [9], in assay [10], in [11] and in [12] was inactive. The compound was classed as inactive in assay [13], in assay [14], in assay [15], in assay [17], in [18] and in assay [19]. The compound was called inactive in [20], in assay [21], in [22] and in [23]. Further, the AC50 in assay [16] is 43.4 µM (active).
